Laboratory results published in paper PMC7862700, “An all-to-all approach to the identification of sequence-specific readers for epigenetic DNA modifications on cytosine”.

Key:
Experiment in all cases: DAPPL (digital affinity profiling via proximity ligation, sequencing); 10 mM Tris-HCl pH 7.5, 50 mM NaCl, 1 mM DTT, 4% glycerol, room temperature, 30 min; GST-TFs on glutathione beads, 16-mer random dsDNA library, 0.1% formaldehyde crosslink after washing; high values mean tight binding
Details in all cases: protein: recombinant; tags: N-terminal GST; dsDNA, one strand shown
GABPA = target: T1, GABPA (Homo sapiens, UniProt Q06546 1-454)
T1 sequence: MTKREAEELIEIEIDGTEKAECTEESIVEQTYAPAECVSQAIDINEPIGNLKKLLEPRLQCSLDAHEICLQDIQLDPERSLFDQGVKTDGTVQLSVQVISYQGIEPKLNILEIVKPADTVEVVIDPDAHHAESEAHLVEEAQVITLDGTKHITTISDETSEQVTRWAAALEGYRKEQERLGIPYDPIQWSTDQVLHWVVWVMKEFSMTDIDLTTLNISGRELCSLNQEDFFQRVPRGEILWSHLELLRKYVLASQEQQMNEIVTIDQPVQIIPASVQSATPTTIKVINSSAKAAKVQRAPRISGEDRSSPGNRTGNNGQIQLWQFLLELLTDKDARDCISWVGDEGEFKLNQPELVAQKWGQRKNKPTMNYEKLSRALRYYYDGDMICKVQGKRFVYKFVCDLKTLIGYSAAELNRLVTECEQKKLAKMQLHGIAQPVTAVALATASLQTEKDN
Method in brief: (§1)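 Yeast served to express human transcription factors as GST fusions, which were then captured on glutathione beads and labelled with DNA barcodes. Pooled with a tag-only sample, they were incubated with 200 nmole of a 16-mer random double-stranded DNA library for 30 min at room temperature in Tris/NaCl/DTT/glycerol buffer, washed, crosslinked with 0.1% formaldehyde, ligated by proximity, amplified by PCR and sequenced. Dividing each hexamer's read frequency for a factor by its frequency for the tag-only sample gives the binding signal.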

ELF1 = ELF1 (Homo sapiens, UniProt P32519 1-619)
Chain of ELF1 (P32519 whole entry): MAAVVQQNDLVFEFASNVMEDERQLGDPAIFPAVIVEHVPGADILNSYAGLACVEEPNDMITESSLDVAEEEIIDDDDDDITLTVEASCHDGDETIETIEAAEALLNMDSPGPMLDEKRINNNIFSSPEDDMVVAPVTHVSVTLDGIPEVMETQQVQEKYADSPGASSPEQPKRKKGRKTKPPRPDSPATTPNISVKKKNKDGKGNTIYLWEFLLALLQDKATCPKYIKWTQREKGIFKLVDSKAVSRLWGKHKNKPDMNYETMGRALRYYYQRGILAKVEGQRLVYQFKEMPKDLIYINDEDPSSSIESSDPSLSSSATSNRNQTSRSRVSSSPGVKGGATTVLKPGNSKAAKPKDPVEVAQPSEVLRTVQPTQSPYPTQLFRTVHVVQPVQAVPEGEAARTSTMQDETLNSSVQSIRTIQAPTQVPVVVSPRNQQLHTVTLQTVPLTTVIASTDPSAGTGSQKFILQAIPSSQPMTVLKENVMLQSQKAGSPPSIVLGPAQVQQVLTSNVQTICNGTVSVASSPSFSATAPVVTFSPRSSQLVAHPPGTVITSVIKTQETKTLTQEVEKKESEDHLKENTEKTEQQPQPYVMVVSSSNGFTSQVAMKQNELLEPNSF
Method in brief: as §1

ELK3 = target: T2, ELK3 (Homo sapiens, UniProt P41970 1-407)
T2 sequence: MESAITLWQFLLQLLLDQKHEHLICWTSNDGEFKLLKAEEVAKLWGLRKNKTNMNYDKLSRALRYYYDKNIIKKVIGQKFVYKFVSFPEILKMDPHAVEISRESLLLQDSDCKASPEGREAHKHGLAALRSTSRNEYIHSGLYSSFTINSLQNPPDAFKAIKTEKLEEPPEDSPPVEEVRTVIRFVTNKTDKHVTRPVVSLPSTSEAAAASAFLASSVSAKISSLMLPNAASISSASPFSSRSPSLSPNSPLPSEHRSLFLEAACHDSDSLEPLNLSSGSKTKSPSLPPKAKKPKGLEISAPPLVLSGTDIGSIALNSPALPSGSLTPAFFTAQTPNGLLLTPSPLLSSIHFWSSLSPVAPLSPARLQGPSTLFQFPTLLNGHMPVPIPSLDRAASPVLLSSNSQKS
Method in brief: as §1

ETV2 = target: T3, ETV2 (Homo sapiens, UniProt O00321 1-342)
T3 sequence: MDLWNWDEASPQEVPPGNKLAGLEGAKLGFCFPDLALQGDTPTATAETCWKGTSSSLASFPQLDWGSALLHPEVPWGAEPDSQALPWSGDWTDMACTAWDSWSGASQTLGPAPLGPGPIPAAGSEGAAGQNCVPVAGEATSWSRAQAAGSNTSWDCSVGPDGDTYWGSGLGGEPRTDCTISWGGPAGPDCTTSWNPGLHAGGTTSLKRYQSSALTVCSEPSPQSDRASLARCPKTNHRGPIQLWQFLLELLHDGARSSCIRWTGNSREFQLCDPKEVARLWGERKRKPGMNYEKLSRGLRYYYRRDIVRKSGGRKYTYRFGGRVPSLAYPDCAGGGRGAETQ
Method in brief: as §1

ELF3 = target: T4, ELF3 (Homo sapiens, UniProt P78545 1-371)
T4 sequence: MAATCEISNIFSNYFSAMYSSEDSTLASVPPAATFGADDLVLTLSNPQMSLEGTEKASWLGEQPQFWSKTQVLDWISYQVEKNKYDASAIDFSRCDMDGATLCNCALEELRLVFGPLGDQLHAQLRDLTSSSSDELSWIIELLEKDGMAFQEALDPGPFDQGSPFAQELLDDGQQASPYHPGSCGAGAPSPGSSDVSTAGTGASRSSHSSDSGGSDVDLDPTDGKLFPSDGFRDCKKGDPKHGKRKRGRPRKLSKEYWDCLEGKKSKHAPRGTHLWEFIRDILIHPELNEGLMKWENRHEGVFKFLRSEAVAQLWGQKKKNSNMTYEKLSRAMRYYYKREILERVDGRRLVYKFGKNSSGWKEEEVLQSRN
Method in brief: as §1

ETV6 = ETV6 (Homo sapiens, UniProt P41212 1-452)
Chain of ETV6 (P41212 whole entry): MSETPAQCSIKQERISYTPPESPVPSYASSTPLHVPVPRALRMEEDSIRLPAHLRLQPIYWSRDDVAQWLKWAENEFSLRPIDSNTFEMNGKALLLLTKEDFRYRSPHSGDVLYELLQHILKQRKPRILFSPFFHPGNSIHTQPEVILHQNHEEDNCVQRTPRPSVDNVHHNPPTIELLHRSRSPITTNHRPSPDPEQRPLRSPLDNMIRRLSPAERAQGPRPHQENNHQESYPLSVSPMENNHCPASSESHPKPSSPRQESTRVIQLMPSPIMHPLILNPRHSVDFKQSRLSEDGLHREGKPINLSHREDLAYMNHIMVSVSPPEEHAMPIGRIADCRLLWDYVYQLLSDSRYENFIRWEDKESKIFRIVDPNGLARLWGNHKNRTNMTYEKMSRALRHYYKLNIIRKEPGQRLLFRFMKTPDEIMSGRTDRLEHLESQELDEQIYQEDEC
Method in brief: as §1

ERG = target: T5, ERG (Homo sapiens, UniProt P11308 1-479)
T5 sequence: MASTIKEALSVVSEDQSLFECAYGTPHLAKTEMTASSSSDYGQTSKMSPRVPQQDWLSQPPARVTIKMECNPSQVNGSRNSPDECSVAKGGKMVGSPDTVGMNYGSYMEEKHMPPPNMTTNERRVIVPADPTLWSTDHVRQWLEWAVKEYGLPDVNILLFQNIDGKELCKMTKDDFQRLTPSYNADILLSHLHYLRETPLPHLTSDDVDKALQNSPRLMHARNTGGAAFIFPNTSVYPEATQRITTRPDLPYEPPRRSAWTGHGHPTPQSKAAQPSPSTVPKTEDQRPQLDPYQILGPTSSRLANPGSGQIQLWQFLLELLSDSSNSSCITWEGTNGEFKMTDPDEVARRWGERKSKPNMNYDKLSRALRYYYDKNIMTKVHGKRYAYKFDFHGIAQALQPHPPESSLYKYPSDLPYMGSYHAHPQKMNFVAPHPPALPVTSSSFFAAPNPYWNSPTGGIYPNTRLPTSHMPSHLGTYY
Method in brief: as §1

EHF = target: T6, EHF (Homo sapiens, UniProt Q9NZC4 1-300)
T6 sequence: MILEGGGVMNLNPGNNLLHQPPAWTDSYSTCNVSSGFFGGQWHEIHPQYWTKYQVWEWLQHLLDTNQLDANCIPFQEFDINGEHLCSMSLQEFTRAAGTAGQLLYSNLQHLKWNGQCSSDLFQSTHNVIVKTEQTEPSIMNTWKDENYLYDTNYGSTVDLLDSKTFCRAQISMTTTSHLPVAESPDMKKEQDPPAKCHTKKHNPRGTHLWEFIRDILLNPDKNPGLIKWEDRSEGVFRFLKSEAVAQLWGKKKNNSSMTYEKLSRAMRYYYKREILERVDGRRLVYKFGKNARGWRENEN
Method in brief: as §1

SPIC = target: T7, SPIC (Homo sapiens, UniProt Q8N5J4 1-248)
T7 sequence: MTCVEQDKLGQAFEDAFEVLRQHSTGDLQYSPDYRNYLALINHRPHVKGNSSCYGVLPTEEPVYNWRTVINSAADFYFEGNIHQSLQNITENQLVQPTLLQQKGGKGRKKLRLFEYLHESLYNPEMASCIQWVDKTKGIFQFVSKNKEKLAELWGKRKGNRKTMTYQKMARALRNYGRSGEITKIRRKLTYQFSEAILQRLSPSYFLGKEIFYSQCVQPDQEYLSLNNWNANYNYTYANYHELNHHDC
Method in brief: as §1

ERF = target: T8, ERF (Homo sapiens, UniProt P50548 1-548)
T8 sequence: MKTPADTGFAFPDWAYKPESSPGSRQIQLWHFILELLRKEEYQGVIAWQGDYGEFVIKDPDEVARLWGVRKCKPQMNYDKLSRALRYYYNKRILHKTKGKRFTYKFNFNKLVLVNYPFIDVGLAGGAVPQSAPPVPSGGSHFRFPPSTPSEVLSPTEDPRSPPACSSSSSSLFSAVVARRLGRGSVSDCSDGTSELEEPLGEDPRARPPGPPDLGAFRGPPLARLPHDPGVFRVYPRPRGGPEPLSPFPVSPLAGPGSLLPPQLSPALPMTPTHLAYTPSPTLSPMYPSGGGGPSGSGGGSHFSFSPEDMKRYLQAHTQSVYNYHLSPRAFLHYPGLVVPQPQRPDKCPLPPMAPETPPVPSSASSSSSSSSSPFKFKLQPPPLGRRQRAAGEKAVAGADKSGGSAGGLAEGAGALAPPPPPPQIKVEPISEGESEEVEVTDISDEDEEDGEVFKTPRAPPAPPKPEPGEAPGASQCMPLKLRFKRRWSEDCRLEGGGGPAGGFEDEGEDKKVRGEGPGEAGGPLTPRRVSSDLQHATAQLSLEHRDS
Method in brief: as §1

Sequence: AACTGT
- binding signal (GABPA): 1.01 fold enrichment (6-mer frequency, TF over GST control)
- binding signal (ELF1): 1.02 fold enrichment (6-mer frequency, TF over GST control)
- binding signal (ELK3): 1.06 fold enrichment (6-mer frequency, TF over GST control)
- binding signal (ETV2): 1.15 fold enrichment (6-mer frequency, TF over GST control)
- binding signal (ELF3): 1.09 fold enrichment (6-mer frequency, TF over GST control)
- binding signal (ETV6): 1.04 fold enrichment (6-mer frequency, TF over GST control)

Sequence: AGTTAC
- binding signal (ERG): 1 fold enrichment (6-mer frequency, TF over GST control)
- binding signal (EHF): 1.02 fold enrichment (6-mer frequency, TF over GST control)
- binding signal (ELK3): 1.03 fold enrichment (6-mer frequency, TF over GST control)
- binding signal (SPIC): 1.1 fold enrichment (6-mer frequency, TF over GST control)
- binding signal (ERF): 1.01 fold enrichment (6-mer frequency, TF over GST control)
